Test results reported in the supplement of paper PMC10515830.
Counter-ions that a name gives are not always drawn.

test system: Danio rerio larvae (5 dpf); assay: difference in activity during first hour vs DMSO (percentage points); higher = more activity than DMSO; conditions: 10 µM; exposure time 6 h
Method in brief: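 Wild-type 5 dpf zebrafish larvae in 96-well plates were given 100 µL egg water containing library compound at 10 µM final for 6 h. After 3 h of exposure, plates at 28.5 ℃ were photographed every 6 s during a 3-h programme of moving lines and 100 ms, 400Hz tones. Z-LaP Tracker (a DeepLabCut model) quantified each behaviour, averaged over 48 larvae per compound. Values are the compound mean minus the DMSO-vehicle control, in percentage points.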

Row | SMILES | difference in activity during first hour
1 | Cc1nc2n(c(=O)c1CCN1CCC(c3noc4cc(F)ccc34)CC1)CCCC2 [Risperidone] | 7.15
2 | CC(C)c1c(C(=O)Nc2ccccc2)c(-c2ccccc2)c(-c2ccc(F)cc2)n1CC[C@@H](O)C[C@@H](O)CC(=O)O [Atorvastatin (calcium salt hydrate)] | -6.37
3 | N=C(N)NCCC[C@@H](NC(=O)[C@@H]1CCCN1C(=O)[C@@H]1CSSCCC(=O)N[C@@H](Cc2ccc(O)cc2)C(=O)N[C@@H](Cc2ccccc2)C(=O)N[C@@H](CCC(N)=O)C(=O)N[C@@H](CC(N)=O)C(=O)N1)C(=O)NCC(N)=O [Desmopressin (trifluoroacetate salt)] | 28.8
4 | CC(=O)OCC(CCn1cnc2cnc(N)nc21)COC(C)=O [Famciclovir] | -7.41
5 | COC(=O)/C=C/C(=O)OC [Dimethyl fumarate] | 20.1
6 | CC(C)OC(=O)[C@H](C)N[P@](=O)(OC[C@H]1O[C@@H](n2ccc(=O)[nH]c2=O)[C@](C)(F)[C@@H]1O)Oc1ccccc1 | 10
7 | CCN(CC)C(=O)[C@@]1(c2ccccc2)C[C@H]1CN [Levomilnacipran (hydrochloride)] | -23
8 | Cc1ccc(N(CC2=NCCN2)c2cccc(O)c2)cc1 [Phentolamine (mesylate)] | 20
9 | COc1ccc(C[C@@H](C)NC[C@H](O)c2ccc(O)c(NC=O)c2)cc1 [Arformoterol (tartrate)] | 39
10 | COC(=O)[C@H]1[C@H]2C[C@@H]3c4[nH]c5cc(OC)ccc5c4CCN3C[C@H]2C[C@@H](OC(=O)c2cc(OC)c(OC)c(OC)c2)[C@@H]1OC [Reserpine] | 9.27
11 | CO[C@H]1/C=C/O[C@@]2(C)Oc3c(C)c(O)c4c(O)c(c(/C=N/N5CCN(C6CCCC6)CC5)c(O)c4c3C2=O)NC(=O)/C(C)=C\C=C\[C@H](C)[C@H](O)[C@@H](C)[C@@H](O)[C@@H](C)[C@H](OC(C)=O)[C@@H]1C [Rifapentine] | -3.15
12 | CN(C)CCOC(C)(c1ccccc1)c1ccccn1 (stereo not drawn) [Doxylamine (succinate)] | 6.73
13 | CC1=NN(c2ccc(C)c(C)c2)C(=O)/C1=N\Nc1cccc(-c2cccc(C(=O)O)c2)c1O [Eltrombopag] | 17.7
14 | CN1C(CCl)Nc2cc(Cl)c(S(N)(=O)=O)cc2S1(=O)=O (stereo not drawn) [Methyclothiazide] | -0.184
15 | Nc1ccc(O)c(C(=O)O)c1 [5-Aminosalicylic Acid] | 3.09
16 | CCOc1cc(CC(=O)N[C@@H](CC(C)C)c2ccccc2N2CCCCC2)ccc1C(=O)O [Repaglinide] | 14.4
17 | COc1ccc(Cl)cc1C(=O)NCCc1ccc(S(=O)(=O)NC(=O)NC2CCCCC2)cc1 [Glyburide (potassium salt)] | 10.9
18 | C#Cc1cccc(Nc2ncnc3cc(OCCOC)c(OCCOC)cc23)c1 [Erlotinib] | -6.91
19 | CCCc1c2oc(C(=O)O)cc(=O)c2cc2c(=O)cc(C(=O)O)n(CC)c12 [Nedocromil (sodium salt)] | -6.98

Row | SMILES | difference in activity during first hour
20 | NCc1ccc(S(N)(=O)=O)cc1 [Mafenide] | 4.01
21 | C[C@H]1O[C@H](O[C@H]2[C@H](O)[C@@H](O)[C@@H](O[C@H]3[C@H](O)[C@@H](O)C(O)O[C@@H]3CO)O[C@@H]2CO)[C@H](O)[C@@H](O)[C@@H]1N[C@H]1C=C(CO)[C@@H](O)[C@H](O)[C@H]1O (stereo partly drawn) [Acarbose] | -0.68
22 | NC1=NCC2c3ccccc3Cc3ccccc3N12 (stereo not drawn) [Epinastine (hydrochloride)] | 14.1
23 | CCCc1nc2c(C)cc(-c3nc4ccccc4n3C)cc2n1Cc1ccc(-c2ccccc2C(=O)O)cc1 [Telmisartan] | 9.61
24 | COc1ccc(-n2nc(C(N)=O)c3c2C(=O)N(c2ccc(N4CCCCC4=O)cc2)CC3)cc1 [Apixaban] | 1.99
25 | Cc1c(O)c(=O)ccn1C [Deferiprone] | 8.16
26 | Nc1nc(Cl)nc2c1ncn2[C@H]1C[C@H](O)[C@@H](CO)O1 [Cladribine] | -3.5
27 | CC(=O)CC(c1ccccc1)c1c(O)c2ccccc2oc1=O (racemic) [(±)-Warfarin] | -0.141
28 | Nc1nc(O)c2ncn(CCC(CO)CO)c2n1 [Penciclovir] | 13.9
29 | CCCNC(C)C(=O)Nc1c(C)csc1C(=O)OC (stereo not drawn) [Articaine (hydrochloride)] | 5.22
30 | COC(=O)C1=C(C)NC(C)=C(C(=O)OCC(C)C)C1c1ccccc1[N+](=O)[O-] (stereo not drawn) [Nisoldipine] | 0.119
31 | CC(C)c1nc(CN(C)C(=O)N[C@H](C(=O)N[C@@H](Cc2ccccc2)C[C@H](O)[C@H](Cc2ccccc2)NC(=O)OCc2cncs2)C(C)C)cs1 [Ritonavir] | 2.31
32 | NC(=O)N[C@@H](CCC(=O)O)C(=O)O [N-Carbamyl-L-Glutamic Acid] | 17.4
33 | N=C(N)NC(=O)c1nc(Cl)c(N)nc1N [Amiloride (hydrochloride) (hydrate)] | -3.37
34 | Cc1c(OCC(F)(F)F)ccnc1C[S+]([O-])c1nc2ccccc2[nH]1 (stereo not drawn) [Lansoprazole] | 1.57
35 | NNC(=O)c1ccncc1 [Isoniazid] | 12.7
36 | C[C@@H]1O[C@@H]1P(=O)(O)O [Fosfomycin Trometamol] | -4.99
37 | N#Cc1ccc(C(c2ccc(C#N)cc2)n2cncn2)cc1 [Letrozole] | -6.93
38 | Nc1nc(-n2cc(C(=O)O)c(=O)c3cc(F)c(N4CC(O)C4)c(Cl)c32)c(F)cc1F [Delafloxacin] | -8.49
